# An excerpt weighted towards active compounds, which were near 4% of everything screened.
# HIF-2a inh = HIF-2a inhibition. 786-0 RCC cells HIF-2a reporter, luciferase luminescence, overnight. actives 0.72% (n = 360,000). inhibition, % at 18.8 µM;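 active = inhibition of the luminescence signal of 40% or more relative to plate controls, in a single-dose primary screen at 18.75 µM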
# KKLEB tox = reduces viability of KKLEB cystic fibrosis airway cells; KKLEB CF airway cells viability, ATPlite luminescence, overnight; hits give low values; cells stimulated with P. aeruginosa culture filtrate; activity change (cytotoxicity), % at 5 µM; actives 0.36% (n = 360,000); AID 602141;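 active = corrected activity change at or below -50% at 5 µM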
# CF NFkB inh = blocks PAF-induced NF-kB reporter in cystic fibrosis cells; inhibition, % at 5 µM; AID 588850; actives 0.86% (n = 360,000); KKLEB NF-kB-GFP reporter, GFP fluorescence overnight;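 active = at least 50% inhibition at 5 µM, scaled per plate between neutral and stimulator controls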;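 note: PAF is a Pseudomonas aeruginosa culture filtrate used as stimulus; plate controls were PAF-stimulated DMSO wells for no effect and unstimulated DMSO wells for full effect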
# Peg3 promoter = Peg3 promoter activity inhibition. HeLa PEG-Prom luciferase reporter, luminescence, overnight. inhibition, % at 20 µM. actives 1.7% (n = 360,000);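 active = inhibition of at least 50% at 20 µM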
# TROY NFkB inh = TROY signaling inhibition. Q293 LMP1-TROYcd NF-kB luciferase reporter, 4 h. inhibition, % at 10 µM. actives 0.98% (n = 360,000). AID 1347056;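 active = compounds whose plate-normalised and pattern-corrected inhibition of the luciferase reporter signal at the single screening dose is 50% or more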
# TWEAK-Fn14 inh = blocks TWEAK-Fn14 interaction in a reporter cell assay. TWEAK-stimulated Fn14 reporter cells, luciferase luminescence, 8 h. inhibition, % at 10 µM. actives 2% (n = 360,000); in the data active = inhibition above about 50%
# CF NFkB inh conf = CF NF-kB inhibition confirmation, single concentration; shares compounds with CF NFkB inh; KKLEB CF airway cells, PAF-induced NF-kB-GFP fluorescence, overnight; inhibition, % at 5 µM; actives 64% (n = 1,300); AID 602472; in the data active = inhibition above about 40%;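 note: stimulus PAF is a Pseudomonas aeruginosa filtrate and not platelet activating factor; plate controls were DMSO wells with stimulus for no effect and unstimulated DMSO wells for full effect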
# * = called active by the depositor; . = no result given.
SMILES,HIF-2a inh,KKLEB tox,CF NFkB inh,Peg3 promoter,TROY NFkB inh,TWEAK-Fn14 inh,CF NFkB inh conf
Cc1nc2ccc(NS(=O)(=O)c3c(F)cc(F)cc3Br)cc2s1,18,-6,-8,18,22,11,.
Cc1cccc(NC(=S)N/N=C/c2cccc([N+](=O)[O-])c2)c1,-42,9,-1,-6,-40,1,.
CCc1ccc(OCC(=O)OC(C)C(=O)Nc2ccc(Cl)cn2)cc1 (configuration not stated),3,10,9,-15,-13,4,.
COc1ccc(Cc2c(-c3cccc(Cl)c3)nc3c(C)cc(Br)cn23)c(C)c1,18,2,-1,30,-3,27,.
C/C(=N/Nc1ccccc1[N+](=O)[O-])c1ccc([N+](=O)[O-])cc1,14,-38,51*,1,51*,-23,24
CN(Cc1ccccc1)C(=O)CN1C(=O)NC2(CCCc3sccc32)C1=O (configuration not stated),11,6,-2,12,8,-1,.
COc1ccc(C2C(=O)NN=C2C)cc1 (configuration not stated),8,-1,8,-3,-19,9,.
Cc1[nH]nc2c1-c1nc3ccccc3nc1C(C)(C)C2,23,-14,51*,22,33,46,54*
CC(=O)Nc1cccc(NC(=O)c2cc(-c3cccnc3)nc3ccc(Br)cc23)c1,-73,-44,84*,61*,-8,32,57*
Cn1c(/N=C/c2ccc3c(c2)OCO3)nc2ccccc21,-29,4,1,4,-13,6,.
CCOc1ccccc1N1CCN(c2nc3ccccc3nc2C(C#N)C(=O)OC)CC1 (configuration not stated),22,-7,90*,42,11,39,47*
Cc1ccc2oc(Nc3nc(C)c(C)c(C)n3)nc2c1,-230,2,-8,-195,-53,-18,.
Nc1ncnc(Sc2ccccc2)c1[N+](=O)[O-],6,-2,52*,21,22,57*,22
O=S(=O)(Nc1nc2ccccc2nc1N1CCN(c2ccccc2F)CC1)c1ccc(Cl)cc1,-3,-47,61*,49,44,-6,66*
OC(c1ccccc1)c1nc(-c2cccs2)cs1 (configuration not stated),-131,11,-34,-77,-68,-27,.
Cc1cc(C)c(O)c(CN(C)Cc2cc(Cl)cc(Cl)c2O)c1,16,-27,60*,39,47,14,75*
O=C1C(=O)N(CCS(=O)(=O)c2ccccc2)c2ccc(F)cc21,-13,-17,66*,5,2,10,22
Cc1ccc(NC(=O)C2(C)CCCN2C)cc1C (configuration not stated),2,-1,5,-7,-9,10,.
CCN(C(=O)COC(=O)c1ccc([N+](=O)[O-])o1)c1cccc2ccccc12,11,-16,66*,35,-5,9,18
CCCSc1nnc(Sc2nnnn2-c2ccccc2)s1,37,-35,56*,68*,4,82*,18
Cc1ccccc1-c1cccc([C@@H]2C[C@H]3CN(Cc4cccnc4)C(=O)[C@]34CCCN24)c1,-23,-13,2,-11,-18,-14,.
CNc1ccc2ncc(-c3ccc(OC)c(OC)c3)n2n1,17,-19,76*,28,57*,83*,104*
Nc1ncnc(Sc2ccc(Cl)cc2)c1[N+](=O)[O-],-20,-13,64*,-7,-7,69*,62*
CN(Cc1ccccc1)c1ncnc(N)c1[N+](=O)[O-],11,-9,67*,-5,27,34,61*
O=C(NC(c1ccc(-c2ccccc2)cc1)c1cnccn1)C1CCN(CCN2C(=O)c3ccccc3C2=O)CC1 (configuration not stated),6,1,0,5,-2,4,.
CCOC(=O)Oc1c(OC)cc(C(=O)O[C@@H]2C[C@@H]3CN4CCc5c([nH]c6cc(OC)ccc56)[C@H]4C[C@@H]3[C@H](C(=O)OC)[C@H]2OC)cc1OC,15,11,77*,26,22,49,87*
